Screens from PubChem.
FBPA coupling cs – counter-screen for Giardia aldolase inhibitors: coupling enzyme system; 0.67% of 290,000 active; AID 2472; coupling enzyme system counterscreen, AmpLite Red fluorescence; activity change, negative = inhibition, % at 58.2 µM, hits read low; in the data active = activity change below about -30%
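Fluorescence at 525 nm excitation and 598 nm emission measured inhibition of the coupled detection system without aldolase. Compounds (at 57.5 uM final) were preincubated 10 min at room temperature with coupling enzyme reagent before a 20 min substrate/AmpLite Red step.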
TrxR1 substrate – is turned over as a substrate by rat TrxR1; O89049; purified TrxR1 substrate turnover, NADPH consumption readout; Potency, µM (highest dose often 114 µM); 0.01% of 390,000 active; AID 588456; also: nearly all actives have a fitted effect of over 50% in size
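Rat TrxR1, dispensed at 90 nM, was prereduced with 400 uM NADPH (final) for 5 min at ~22 deg C, then incubated with compound 15 min before 400 uM selenite. A first-read NADPH fluorescence drop versus no-compound background flagged substrates.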
Gal4-VP16 FLuc – inhibits Gal4-VP16 luciferase reporter, ROR gamma counter-screen. Drosophila S2 Gal4-VP16 UAS-luciferase, luminescence, 20 h. Potency, µM (top dose mostly 53.6 µM), usual class: inhibitors. 3.5% of 310,000 active. AID 2546;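 also: Gal4-VP16 expression switched on by copper sulfate through the metallothionein promoter; nearly all actives have a fitted effect of over 50% in size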
TrxR1 inh – rat TrxR1 inhibition; recombinant rTrxR1, NADPH fluorescence consumption, selenite substrate; Potency, µM (doses to about 114 µM), most hits filed as inhibitors; 1% of 390,000 active; AID 588453; also: nearly all actives have a fitted effect of over 65% in size
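Rat TrxR1 (90 nM in the dispensed reagent) was pre-reduced with 400 uM NADPH for 5 min at room temperature, then incubated with compound for 15 min. After 400 uM selenite was added, NADPH fluorescence (Ex 340/Em 450 nm) was followed for 8 min.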
GALK inh – inhibitors of human galactokinase; Potency, µM (top dose mostly 57.5 µM), actives largely listed as inhibitors; Purified GALK, Kinase-Glo residual ATP luminescence; 0.007% of 270,000 active
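5 nM enzyme, 35 uM ATP, 100 uM galactose, 20 mM HEPES pH8.0, 5 mM MgCl2; 1 h RT; residual ATP by Kinase-Glo Plus luminescence, qHTS format.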
RORg inh – inhibitors of mouse ROR gamma transcriptional activity; Potency, µM (highest dose often 53.6 µM), actives largely listed as inhibitors; P51450; Drosophila S2 Gal4-RORgamma UAS-luciferase reporter, 20 h; 5.4% of 310,000 active; also: nearly all actives have a fitted effect of over 60% in size
Target sequence (P51450 whole entry, looked up, the tested form may be a part): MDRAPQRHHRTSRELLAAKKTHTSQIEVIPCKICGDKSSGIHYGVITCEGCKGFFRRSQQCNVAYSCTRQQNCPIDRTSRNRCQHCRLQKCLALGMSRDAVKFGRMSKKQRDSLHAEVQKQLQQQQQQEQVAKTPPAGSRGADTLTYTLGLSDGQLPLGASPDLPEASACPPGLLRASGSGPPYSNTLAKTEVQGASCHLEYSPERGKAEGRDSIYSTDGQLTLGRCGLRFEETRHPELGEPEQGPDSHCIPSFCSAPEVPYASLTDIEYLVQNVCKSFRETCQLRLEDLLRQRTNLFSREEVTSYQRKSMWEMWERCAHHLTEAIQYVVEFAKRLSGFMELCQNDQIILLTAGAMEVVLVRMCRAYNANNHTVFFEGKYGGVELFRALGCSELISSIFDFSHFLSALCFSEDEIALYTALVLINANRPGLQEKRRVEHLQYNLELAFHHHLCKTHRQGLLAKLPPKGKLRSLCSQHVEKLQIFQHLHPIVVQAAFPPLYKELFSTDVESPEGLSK
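ROR gamma transcriptional activity was tracked as Gal4-UAS luciferase output in stably transfected Drosophila Schneider cells, with compound added 1 hr before 700 uM copper sulfate induction and a 20 hr ambient-temperature incubation.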
Hits are given with their value; 0 = inactive; ? = inconclusive; - = not tested or not shown; ! = not confirmed by another sample; [ ] = another dose, or the depositor's remark. A selection: hits, their analogues and other compounds. The true share with any hit is near 5.9%. Unless noted, calls follow the shape of the dose curve; as a rule, active = well fitted curve in the direction sought with a large enough effect; inconclusive = small, poorly fitted or top-dose-only effect, or another doubt; inactive = no such curve, though single readings can be large; an effect the other way counts as inactive or inconclusive.

SMILES	FBPA coupling cs	TrxR1 substrate	Gal4-VP16 FLuc	TrxR1 inh	GALK inh	RORg inh
COc1ccc(CCN(Cc2nc3ccccc3c(=O)[nH]2)C(=O)c2ccco2)cc1	0	0	?	0	0	13µM
COc1ccccc1N1CCN(C(=S)NC(=O)/C=C/c2ccccc2)CC1	0	0	7.1µM	0	0	0.89µM
O=C(Cc1ccccc1)Nc1ccccc1C(=O)Nc1ccccc1	0	0	0	0	0	?
O/N=C(\c1ccc(Cl)cc1)c1ncc(C(F)(F)F)cc1Cl	0	0	0	0	0	0
Cc1cccc(C(=O)Nc2sc3c(c2C#N)CCCCC3)c1	0	0	?	0	0	7.94µM
Cc1cc(NC(=O)c2ccc3c(c2)N(Cc2cccc(Cl)c2)C(=O)c2ccccc2S3=O)ccc1Br (stereo not drawn)	-	0	-	0	-	-
Cc1ccc2[nH]c(=O)c(CN(Cc3cccnc3)Cc3nnnn3CCN3CCOCC3)cc2c1	0	0	0	11µM	0	0
CC(=O)Nc1ccc(S(=O)(=O)N(C)Cc2cnn(C)c2)cc1	0	0	0	0	0	0
Cc1ccccc1Nc1c(-c2ccccc2)nc2cccc(C)n12	-	0	-	0	-	-
CCCCc1c(C)[nH]c2c(OC)cccc2c1=S	-	0	-	0	-	-
C/C(=N/NC(=O)CNC(=O)CCc1ccccc1)c1ccc(Cl)cc1	0	0	0	0	0	0
CCCNC(=O)C(Cc1ccccc1)NC(=O)c1ccc(C(C)(C)C)cc1 (stereo not drawn)	-	0	-	0	-	-
O=C(Nc1nccs1)c1cc(Cl)nc2ccccc12	0	0	?	0	0	18µM
O=C(CC1SC(=Nc2ccc3c(c2)OCCO3)NC1=O)Nc1ccc(F)cc1F (stereo not drawn)	0	0	0	0	0	0
S=C(N/N=C/c1ccc2ncccc2c1)Nc1cccnc1	0	0	?	0	0	4.5µM
Cc1ccccc1-c1n[nH]c(=S)n1/N=C/c1c(C)nn(-c2ccccc2)c1C	0	0	?	0	0	4.5µM
O=C(N=Nc1c(O)n(C2OC(=O)c3ccccc32)c2ccccc12)c1ccc(O)cc1 (stereo not drawn)	0	0	2.8µM	0	0	2.8µM
CCN(CC(=O)NC(C)(C)C)Cc1nc2c(Br)cc(Br)cc2c(=O)[nH]1	0	0	3.2µM	0	-	0.71µM
O=C(CCCN=C1NS(=O)(=O)c2ccccc21)OCC(=O)N1CCc2ccccc21	0	0	0	0	0	0
COc1cccc(C(=O)Nc2nnc(-c3cccs3)o2)c1	0	0	0.794µM	0	0	0.631µM
CC1CCN(C(=O)Nc2ccc3nc(-c4ccco4)c(-c4ccco4)nc3c2)CC1	-	0	-	4µM	-	-
Cc1c(Cc2ccccc2)c(NCCN(C)C)n2c(nc3ccccc32)c1C#N	0	0	0	0	0	0
CCn1cc(C(=O)NN)c(=O)c2cc(F)c(N3CCCCC3)cc21	0	0	0	0	0	0
O=C1C(Cl)=C(Nc2ccc(F)cc2)C(=O)N1CCc1ccccc1	0	0	?	0	0	0
Cc1ccc(NC(=O)c2cnc(N3CCCCC3)c3ccccc23)cc1Cl	-	0	-	0	-	-
SMILES	FBPA coupling cs	TrxR1 substrate	Gal4-VP16 FLuc	TrxR1 inh	GALK inh	RORg inh
CCCCCCCC/C=C\CCCCCCCC(=O)NCCc1ccc(O)c(O)c1	0	?	18µM!	27µM!	-	?
CCC(=O)N1CCc2cc(S(=O)(=O)CCC(=O)N3CCN(c4ccc(Cl)cc4)CC3)ccc21	-	0	0	0	0	0
Cc1ccc(-n2nc(C(=O)O)c(C)c(C#N)c2=O)cc1Cl	0	0	-	0	0	-
COc1ccc(C(NC(C)=O)c2cc(Cl)c3cccnc3c2O)cc1OC (stereo not drawn)	0	0	0	0	0	4µM
O=C(/C=C/c1ccco1)NC(=S)Nc1ccc(N2CCOCC2)c(Cl)c1	0	0	0	0	-	1.78µM
CN(CCCN1CCOCC1)Cc1nc(-c2ccccc2)no1	0	0	0	0	0	0
COc1cccc(CN2CCN(C3CSCCSC3)CC2CCO)c1 (stereo not drawn)	-32	0	0	0	0	0
CC1CN(C(=S)Nc2cccc(Cl)c2)CC(C)O1 (stereo not drawn)	0	0	?	0[11.4 µM]	0	?
O=c1c2ccccc2[nH]c(=S)n1CCCN1CCN(c2ccccc2)CC1	0	0	10µM	0	0	7.9µM
CC(C)C[C@H](NC(=O)c1[nH]cnc1C(=O)N[C@@H](C)C(=O)OCc1ccccc1)C(=O)OC(C)(C)C	0	0	16µM	0	-	7.1µM
CC(=O)N1CCN(C(=S)Nc2cc(S(=O)(=O)N3CCOCC3)ccc2Cl)CC1	0	0[0.0914 µM]	0	0	0	0
Cn1nnc(NC(=S)NC(=O)c2cc3ccccc3o2)n1	0	0	6.31µM	?	0	1.12µM
Clc1ccc(CSc2ccc(-c3ccccn3)nn2)cc1	0	0	?	0	0	0
CNS(=O)(=O)c1cn(CC(=O)N(C)Cc2ccccc2)cc1S(=O)(=O)NC	0	0	0	0	-	0
COC(=O)c1ccc(NC(=O)CCS(=O)(=O)c2ccc3c(c2)NC(=O)C(C)S3)cc1 (stereo not drawn)	-	0	7.08µM	0	0	0
CCOC(=O)c1ccc(CN(Cc2ccc(Cl)cc2Cl)S(=O)(=O)c2ccc(F)c(C)c2)cc1	-	0	-	0	-	-
O=C(c1nnsc1S(=O)(=O)c1ccc(Cl)cc1)N1CCOCC1	0	0	10µM	?	0	2.82µM
Cc1cc(-c2ccc(N=Nc3c(S(=O)(=O)O)cc4cc(S(=O)(=O)O)cc(N)c4c3O)c(C)c2)ccc1N=Nc1c(S(=O)(=O)O)cc2cc(S(=O)(=O)O)cc(N)c2c1O	-	-	12.6µM	-	-	14.1µM
NC(=S)N/N=C/c1ccc(-c2ccc([N+](=O)[O-])cc2)o1	0	0	?	0	0	7.1µM
CCCCC(=O)NC(=S)Nc1cccc(NC(=O)CC)c1	0	0	0	0	0	?
Cc1ccc(NC(=S)NNC(=O)c2nn(C)c(C)c2Cl)cc1	0	0	0	0	0	0
CCCn1c(C)cc(/C=C(\C#N)C(=O)OCC(=O)Nc2ccc(OC)c(Cl)c2)c1C	0	0	0	79µM	0	?
Brc1ccc(Nc2c3c(nc4nncn24)CCC3)cc1	-	0	-	22µM	-	-
COCCN(C(=S)Nc1ccc(C)cc1)C(C)c1ccco1 (stereo not drawn)	0	0	0	0	0	?
Cc1c(Br)c(O)c(Br)c(O)c1/C=N/n1c(-c2ccccc2)n[nH]c1=S	0	0	0	0	-	0
SMILES	FBPA coupling cs	TrxR1 substrate	Gal4-VP16 FLuc	TrxR1 inh	GALK inh	RORg inh
COc1ccc(/C=N/OCC(=O)N=Nc2c(O)[nH]c3ccc(Br)cc23)cc1OC	0	0	?	0	0	0
CC1=CC(C)(C)NC(=S)N1c1cc(C)cc(C)c1	0	0	?	0	0	3.5µM
Cc1ccc(C)c(N2CCN(c3nc4ccc(C)cc4nc3-n3nc(C)cc3C)CC2)c1	-	0	-	0	-	-
CN(C)c1nc(NCc2ccccc2)nc(N/N=C/c2ccccc2F)n1	0	-	6.3µM	-	0	2.8µM
Oc1ccc(C=NNC(=S)Nc2cccnc2)nc1	-	0[11.4 µM]	-	0[11.4 µM]	-	-
Cc1cccc2c1OCC/C2=N\NC(=O)COc1ccccc1Cl	0	0	0	0	0	0
Cn1nccc1C(=O)Nc1sc2c(c1C#N)CCCC2	-	0	?	0	0	?
Cn1c2ccccc2c2ccc3c(c21)C(=O)C=CC3=O	-	0[11.4 µM]	-	0	-	-
CN(C(=O)c1cc2ccccc2cc1O)C1CCCCC1	-	0	0	0	0	0
CCOc1ccc(-c2cnc3n2CCCCC3)cc1	0	0	?	0	0	11µM
NC(=S)N/N=C/c1ccc(-c2cc(Cl)ccc2Cl)o1	0	0	2.8µM	?	0	1.3µM
